Several values for one entry are separate records, joined by “and”; a condition that tells them apart may be missing. Identical values can stand only once. Results filed as inconclusive are left out. A number with no mark means an inactive call. Activity calls are given as the source filed them. Calls follow the shape of the dose curve; as a rule, active = well fitted inhibition curve with a large enough effect; inconclusive = small, poorly fitted or top-dose-only effect; inactive = flat fitted curve, though single readings scatter.
What was measured:
CRL-7250 = normal cell line; assay: Cytotoxic Profiling of Annotated Libraries Using Quantitative High-Throughput Screening (AID 1296008); details: Five cell lines viability, CellTiter-Glo ATP luminescence, 48-72 h; max response: active compounds read low; also: potency is read from the fitted curve at half-maximal effect; as to max response: % is scaled to controls: 0 for no effect and ±100 for the full control effect
Procedure, shortened: (§1)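 Cytotoxicity was measured as CellTiter-Glo ATP luminescence, read after 10 min at room temperature. Compound treatment of the cells lasted 48 or 72 hr at 37 degrees Celsius in a qHTS format.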

HEK293 = assay: as above; details: Five cell lines viability, CellTiter-Glo ATP luminescence, 48-72 h; max response: active compounds read low
Procedure, shortened: as §1

HaCat [1] = assay: as above; details: Five cell lines viability, CellTiter-Glo ATP luminescence, 48-72 h; max response: active compounds read low
Procedure, shortened: as §1

KB-3-1 = assay: as above; details: Five cell lines viability, CellTiter-Glo ATP luminescence, 48-72 h; max response: active compounds read low
Procedure, shortened: as §1

NIH3T3 = assay: as above; details: Five cell lines viability, CellTiter-Glo ATP luminescence, 48-72 h; max response: active compounds read low
Procedure, shortened: as §1

MCC-13 = assay: qHTS assay to identify novel small-molecules to repurpose for Merkel cell carcinoma treatment (AID 1296009); details: MCC and control cell lines, CellTiter-Glo viability, 72 h; series mostly up to 46 µM; also: potency is read from the fitted curve at half-maximal effect
Procedure, shortened: (§2)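 Cell viability, measured as CellTiter-Glo luminescence, was normalized between DMSO and no-cell wells. The cells had been exposed to 8- or 11-point compound dilutions for 72 hr at 37 degree celsius.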

MKL-1 = assay: as above; details: MCC and control cell lines, CellTiter-Glo viability, 72 h; series mostly up to 46 µM
Procedure, shortened: as §2

P94_40 = assay: qHTS profiling for inhibitors of Plasmodium falciparum proliferation (AID 504749);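 also: 0% = DMSO vehicle and full inhibition = artemisinin control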; details: P. falciparum in erythrocytes, SYBR Green DNA, 72 h; series mostly up to 28.7 µM
Procedure, shortened: (§3)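 SYBR Green fluorescence of parasite DNA, read after lysis and overnight dark incubation, measured growth over 72 h in erythrocyte culture at 0.3% parasitemia and 2.5% hematocrit. Data normalised to DMSO and 0.29 uM artemisinin, with plate-drift correction.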

PAD = assay: as above; details: P. falciparum in erythrocytes, SYBR Green DNA, 72 h; series mostly up to 28.7 µM
Procedure, shortened: as §3

PC15 = assay: as above; details: P. falciparum in erythrocytes, SYBR Green DNA, 72 h; series mostly up to 28.7 µM
Procedure, shortened: as §3

PC49 = assay: as above; details: P. falciparum in erythrocytes, SYBR Green DNA, 72 h; series mostly up to 28.7 µM
Procedure, shortened: as §3

SC27B = assay: as above; details: P. falciparum in erythrocytes, SYBR Green DNA, 72 h; series mostly up to 28.7 µM
Procedure, shortened: as §3

TAB109 = assay: as above; details: P. falciparum in erythrocytes, SYBR Green DNA, 72 h; series mostly up to 28.7 µM
Procedure, shortened: as §3

TAB113 = assay: as above; details: P. falciparum in erythrocytes, SYBR Green DNA, 72 h; series mostly up to 28.7 µM
Procedure, shortened: as §3

TAB165 = assay: as above; details: P. falciparum in erythrocytes, SYBR Green DNA, 72 h; series mostly up to 28.7 µM
Procedure, shortened: as §3

MCC-26 = assay: qHTS assay to identify novel small-molecules to repurpose for Merkel cell carcinoma treatment (AID 1296009); details: MCC and control cell lines, CellTiter-Glo viability, 72 h; series mostly up to 46 µM; also: potency is read from the fitted curve at half-maximal effect
Procedure, shortened: as §2

HACAT [2] = assay: as above; details: MCC and control cell lines, CellTiter-Glo viability, 72 h; series mostly up to 44.8 µM
Procedure, shortened: as §2
Also: nearly all actives have a fitted effect of over 60% in size.

C[C@@H](Oc1cc(-c2cnn(C3CCNCC3)c2)cnc1N)c1c(Cl)ccc(F)c1Cl
Potency (CRL-7250): 11.8 µM (active) and 20.6 µM (active) and 23.1 µM (active)
Potency (HEK293): 4.18 µM (active) and 4.11 µM (active) and 5.8 µM (active)
Potency (HaCat [1]): 13 µM (active) and 10.3 µM (active)
Potency (KB-3-1): 6.51 µM (active)
Potency (NIH3T3): 3.72 µM (active) and 2.91 µM (active) and 5.17 µM (active)
Potency (MCC-13): inactive
Potency (MKL-1): 13.2 µM (active)

C[C@H]1C[C@@H]2[C@@H]([C@@H](O)C[C@@]3(C)[C@H]2CC[C@]3(O)C(=O)CO)[C@@]2(C)C=CC(=O)C=C12
Potency (P94_40): inactive
Potency (PAD): inactive
Potency (PC15): inactive
Potency (PC49): inactive
Potency (SC27B): inactive
Potency (TAB109): inactive
Potency (TAB113): inactive
Potency (TAB165): inactive
max response (CRL-7250): -0.811%
max response (HEK293): -9.41%
max response (HaCat [1]): -11.8%
max response (KB-3-1): -1.28% and 2.95%
outcome (NIH3T3): inactive
Potency (MCC-13): inactive
Potency (MKL-1): inactive

CN1CCC(CNc2ccc3ncc(-c4cccc(OC(F)(F)F)c4)n3n2)CC1
Potency (CRL-7250): 4.69 µM (active)
Potency (HEK293): 23.5 µM (active)
Potency (HaCat [1]): 13.2 µM (active) and 16.4 µM (active)
Potency (KB-3-1): 20.9 µM (active)
Potency (MCC-13): inactive
Potency (MCC-26): inactive

CC[C@@]1(O)C(=O)OCc2c1cc1n(c2=O)Cc2cc3cc(O)ccc3nc2-1
Potency (CRL-7250): 1.3 µM (active) and 1.48 µM (active)
Potency (HEK293): 73.1 nM (active) and 148 nM (active)
Potency (HaCat [1]): 116 nM (active) and 743 nM (active)
Potency (KB-3-1): 517 nM (active) and 1.05 µM (active)
Potency (NIH3T3): 1.46 µM (active) and 662 nM (active)
Potency (MCC-13): 0.118 µM (active)
Potency (MCC-26): 0.132 µM (active)
Potency (MKL-1): 0.0372 µM (active)

COc1cccc(-c2ccc(NC(=O)C3=C(C(=O)O)CCC3)c(F)c2)c1
max response (CRL-7250): -3.86% and -6.53%
Potency (HEK293): 7.43 µM (active) and 6.51 µM (active)
outcome (HaCat [1]): inactive
max response (KB-3-1): -19.3%
Potency (HACAT [2]): inactive
Potency (MCC-13): inactive
Potency (MCC-26): inactive

CC(C)c1ccc(Cn2ccc3c4c(N)nc(NC5CC5)nc4ccc32)cc1
Potency (CRL-7250): 3.32 µM (active)
Potency (HEK293): 1.18 µM (active)
Potency (HaCat [1]): 37.2 µM (active)
Potency (KB-3-1): 1.32 µM (active)
Potency (NIH3T3): 4.69 µM (active)
Potency (MCC-13): 1.05 µM (active)
Potency (MCC-26): 16.6 µM (active)
Potency (MKL-1): 14.8 µM (active)

C=CC(=O)Nc1cccc(Oc2nc(Nc3ccc(N4CCN(C)CC4)cc3)ncc2Cl)c1
Potency (CRL-7250): 4.18 µM (active) and 920 nM (active)
Potency (HEK293): 5.26 µM (active) and 9.2 µM (active)
Potency (HaCat [1]): 1.18 µM (active) and 2.31 µM (active)
Potency (KB-3-1): 2.96 µM (active) and 5.8 µM (active)
Potency (NIH3T3): 3.72 µM (active) and 6.51 µM (active)
Potency (MCC-13): 7.43 µM (active)
Potency (MKL-1): 3.32 µM (active)

COc1cc(Nc2ncc(F)c(Nc3ccc4c(n3)N(COP(=O)(O)O)C(=O)C(C)(C)O4)n2)cc(OC)c1OC
Potency (CRL-7250): 1.48 µM (active) and 3.66 µM (active)
Potency (HEK293): 3.72 µM (active) and 7.31 µM (active)
Potency (HaCat [1]): 4.69 µM (active) and 4.61 µM (active)
Potency (KB-3-1): 4.11 µM (active)
Potency (NIH3T3): 2.06 µM (active)
Potency (MCC-13): inactive
Potency (MKL-1): inactive

Nc1nccc(Oc2ccc(NC(=O)c3c[nH]cc(-c4ccc(F)cc4)c3=O)cc2F)c1Cl
Potency (CRL-7250): 18.7 µM (active)
Potency (HEK293): 11.8 µM (active) and 13 µM (active)
max response (HaCat [1]): -25.3%
Potency (KB-3-1): 23.5 µM (active) and 18.4 µM (active)
Potency (NIH3T3): 16.6 µM (active)
Potency (MCC-13): inactive
Potency (MKL-1): 5.26 µM (active)

O=C(C=Cc1cccnc1)NCCCCC1CCN(C(=O)c2ccccc2)CC1
Potency (CRL-7250): 0.0743 µM (active)
Potency (HEK293): 0.0074 µM (active)
Potency (HaCat [1]): 0.372 µM (active)
Potency (KB-3-1): 0.0132 µM (active)
Potency (NIH3T3): 0.0372 µM (active)
Potency (MCC-13): 0.0526 µM (active)
Potency (MCC-26): 0.0209 µM (active)

CN(C)Cc1c(C(=O)NCCOc2ccc(C(=O)NO)cc2)oc2ccccc12
Potency (CRL-7250): 4.69 µM (active) and 4.61 µM (active)
Potency (HEK293): 1.87 µM (active) and 1.16 µM (active)
Potency (HaCat [1]): 4.11 µM (active)
Potency (KB-3-1): 1.48 µM (active) and 1.3 µM (active)
Potency (NIH3T3): 3.72 µM (active) and 3.26 µM (active)
Potency (MCC-13): 8.33 µM (active)
Potency (MCC-26): 7.43 µM (active)

Source: PubChem BioAssay (NCATS)
